Screening results: PubChem BioAssay, National Center for Advancing Translational Sciences (NCATS)
A selection: hits, their analogues and other compounds. The true share with any hit is near 6%.
D1 agonist = human D1 receptor agonism | AID 504660 | P21728 | hit rate 1% among 360,000 | HEK293 T-REx D1 cells, calcium flux, agonist mode | activation, % at 2 µM; in the data active = activation above about 30%
Target sequence (P21728 whole entry, looked up): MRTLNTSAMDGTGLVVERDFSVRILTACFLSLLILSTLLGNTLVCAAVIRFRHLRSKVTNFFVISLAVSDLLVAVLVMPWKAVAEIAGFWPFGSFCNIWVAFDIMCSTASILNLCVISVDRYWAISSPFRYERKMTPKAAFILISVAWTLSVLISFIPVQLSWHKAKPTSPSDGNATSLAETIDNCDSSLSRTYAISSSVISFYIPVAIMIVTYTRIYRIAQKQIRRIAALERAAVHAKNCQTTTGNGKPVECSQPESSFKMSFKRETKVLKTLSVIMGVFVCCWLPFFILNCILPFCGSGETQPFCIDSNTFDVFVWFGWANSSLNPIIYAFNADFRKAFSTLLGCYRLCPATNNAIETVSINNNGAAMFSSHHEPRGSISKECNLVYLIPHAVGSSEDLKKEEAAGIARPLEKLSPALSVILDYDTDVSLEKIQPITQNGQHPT
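Tetracycline-induced HEK293 TREx D1 cells, force-coupled to calcium signalling, were dye-loaded with a no-wash calcium kit. Compound was pin-added after a 10 s baseline. Fluorescence was read kinetically at 1 cycle/s for 180 s, with calcium rises flagged as agonism.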
D1 antagonist = human D1 dopamine receptor antagonism; P21728; hit rate 3.2% among 360,000; HEK293 TREx D1 cells, calcium flux, dopamine EC80; stronger effect = lower value; activity change, negative = inhibition, % at 10 µM; in the data active = activity change below about -30%
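HEK293 T-REx cells expressing inducible, force-coupled D1 receptor; no-wash Ca dye, 30–90 min RT. Cmpd → 180 s read at 1 Hz → EC80 DA → 180 s read.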
D3 ag = D3 dopamine receptor (human) agonism | P35462 | D3R DiscoveRx beta-arrestin cells, luminescence, 90 min | max activation, % | hit rate 0.58% among 410,000; in the data active = max activation above about 30%
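Agonist-mode cell screen: cells plated at 1500/well and incubated overnight at 37 °C, then exposed to library compounds for 90 min at 37 °C. Detection reagent was added for 30–60 min at room temperature, and luminescence was read.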
DRD3 antagonist = antagonists of human D3 dopamine receptor. D3R cells, DiscoveRx beta-arrestin luminescence, antagonist mode; stronger effect = lower value. max response, negative = inhibition, %. hit rate 2.5% among 360,000; in the data active = max response below about -50%; inconclusive = no clear call, values can overlap the other calls
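Cells expressing the human receptor were seeded at 1500 cells/well, incubated overnight at 37 degrees C in 5% CO2, then exposed to library compounds with dopamine controls for 90 minutes at 37 degrees C before luminescent detection.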
D1 PAM = enhances dopamine response at the human D1 receptor; P21728; HEK293 TREx D1 cells, calcium flux, dopamine EC20 potentiation; potentiation, % at 10 µM; hit rate 0.036% among 360,000; AID 504651; in the data active = potentiation above about 30%
Numbers stand for hits; - = inactive; ? = inconclusive; . = no result shown; ! = a repeat was not active.

SMILES	D1 agonist	D1 antagonist	D3 ag	DRD3 antagonist	D1 PAM
C=C(C)Cn1c(SCC(=O)c2ccc(Br)cc2)nc2sc3c(c2c1=O)CCCC3	-	-	-	.	-
OC1(c2ccc(Cl)cc2)CCN(Cc2cn[nH]c2-c2ccc(F)cc2)CC1	-	-	-	-98	-
CCc1nn2c(=O)c(S(=O)(=O)Nc3ccc(C)c(C)c3)c(C)nc2s1	-	-	-	.	-
Cc1ccc2[nH]c(=O)c3cc(C(=O)NCCCN4CCC(C)CC4)sc3c2c1	-	-	-	.	-
Cc1cc(C)cc(C(=O)OCC(=O)N2CCCCCC2)c1	-	-30.5	-	-	-
COc1ccc(-c2ccc(CNc3ccc4[nH]c(=O)[nH]c4c3)o2)cc1Cl	-	-52	-	.	-
CCCN(CCC)c1nc(-c2ccccc2F)nc2ccccc12	39	-	-	.	-
Cc1ccc(S(=O)(=O)NCl)cc1	.	.	-	.	.
CCCC1S/C(=N/N=C/c2ccco2)NC1=O (configuration not stated)	-	-	-	-	-
CN(C)/C=C1\SC(=S)N(c2ccc(Br)cc2)C1=O	41.1	-	-	-	-
CCOc1ccccc1NC(=O)N1CCN(S(=O)(=O)c2ccc3c(ccn3C)c2)CC1	-	-	-	.	-
COc1ccc(N2CCN(C(=O)Cn3cnc4sc(C)c(S(=O)(=O)N5CCCCC5)c4c3=O)CC2)cc1	-	-	-	.	-
O=C(CCN1CCN(c2ccccc2)CC1)NNC(=O)c1ccccc1	.	.	-	-54	.
O=C(COC(=O)Cc1ccc(S(=O)(=O)N2CCOCC2)s1)NCc1ccccc1	-	-48	-	-	-
Oc1c(Br)cc(Br)cc1/C=N/Nc1ccc(Cl)nn1	-	-	-	-68.0	-
CCOc1cc(CNC(=O)CN2CCSc3ccccc32)cc(OCC)c1OCC	-	-	-	.	-
CC(C)OC(=O)/C(C#N)=C/c1cn(C)c2ccccc12	-	-38.7	-	-	-
O=C(Nc1cccc(N=Cc2cc(Br)cc(Br)c2O)c1)c1ccco1	-	-	-	-61	-
Cc1ccccc1NC(=O)c1nnn(-c2ccc3c(c2)OCCO3)c1N	-	-48	-	-	-
O=C(COC(=O)C1CC1)c1c[nH]c2ccccc12	-	-	-	-	-
Cc1ccc(S(=O)(=O)Nc2ccc(O)c3ccccc23)c(C)c1	-	-	-	-53.2	-
COc1cc(C(=O)OCCN2CCCCC2)ccc1O	-	-	-	-57.8	-
COc1ccc(C(CCN2CCCCC2)c2c(OC)cc(OC)c3c(-c4ccccc4)cc(=O)oc23)cc1 (configuration not stated)	55.5	-43.0	-	?	-
CCCCc1cc(=O)oc2c(CN3CCCC3)c(O)c(Cl)cc12	-	-33	-	-	-
O=C(N[C@@H]1CC[C@@H](CCNC(=O)C2CCOCC2)O[C@@H]1CO)c1ccncc1	.	.	-	-	.
SMILES	D1 agonist	D1 antagonist	D3 ag	DRD3 antagonist	D1 PAM
Cc1ccccc1CS(=O)(=O)CCC(=O)NCCCN1CCOCC1	-	-44	-	-	-
COc1ccc(-c2nc3scc(CCNS(=O)(=O)c4ccc(F)cc4F)n3n2)cc1OC	-	.	-	.	-
Cn1c(=O)c2c(ncn2CC(COCc2ccccc2)OCc2ccccc2)n(C)c1=O (configuration not stated)	-	-55	-	-	-
O=C(NCCc1ccccc1)C1CCCN(S(=O)(=O)c2cnc[nH]2)C1 (configuration not stated)	-	-	-	-	.
COc1ccc(F)c(CN2CCC(CO)(Cc3cccc(C(F)(F)F)c3)CC2)c1	-	-	-	-	-
CN1C(=O)c2ccccc2Sc2ccc(NC(=O)COc3ccc(F)cc3)cc21	-	-	-	.	-
COC(=O)c1c(C)[nH]c(C(=O)C(C)OC(=O)C2CC(=O)N(CCc3ccccc3)C2)c1C (configuration not stated)	-	-33	-	-	-
Cc1ccc2nc(-c3ccncc3)c(Nc3ccccc3C)n2c1	-	-	-	.	-
COc1cccc(-c2ccc3ncnc(NCc4cccnc4)c3c2)c1	-	-	.	.	-
COc1ccc(Cn2c(=O)c3c(nc(NCCO)n3C)n(C)c2=O)cc1	-	-32.8	-	-	-
CC(C)c1ccc(Nc2c(-c3ccccn3)nc3ccccn23)cc1	-	-34.0	-	.	-
O=c1[nH][nH]c2c1[C@H](CCc1cccc(Cl)c1)O[C@H](C1CCCC1)C2	.	.	-	-	.
CC(=O)Nc1ccc(OS(=O)(=O)c2ccc(C)cc2C)cc1	-	-	-	-	-
COc1ccc(C(=O)N[C@H](C(=O)NC2CCCCC2)C(C)C)cc1	.	.	-	-	.
NC(=S)N/N=C/c1ncc(C(F)(F)F)cc1Cl	31.2	-	-	-	-
COC(=O)CSc1ncnc2c1cnn2Cc1ccccc1	42.1	-	-	-	-
CCN(C(=O)CSc1nc2ccccc2n1CC(=O)Nc1ccccc1C)c1ccccc1	-	-	-	.	-
CC(C)(C)c1ccc(C2Sc3ccccc3NC3=C2C(=O)c2ccccc23)cc1 (configuration not stated)	-	-	-	.	-
O=C1S/C(=C/c2ccc(N3CCOCC3)o2)C(=O)N1Cc1ccc(F)cc1	83	-	-	-	-
Cc1ccc(NCc2cccn2-c2nnc(N3CCC(C(=O)NCCc4ccc(Cl)cc4)CC3)s2)cc1	-	-	-	.	-
CSc1ccc(S(=O)(=O)Nc2ccc3c(c2)OCCO3)cc1	-	-30	-	-	-
COc1cccc(/C=N/Nc2nc(Nc3ccccc3)nc(-n3nc(C)cc3C)n2)c1O	-	-	-	-140.6	-
CN(C)S(=O)(=O)N1CCC(Oc2cccc(C(=O)NCCC3=CCCCC3)c2)CC1	31	-31	-	-	-
CCOC(=O)C1=NN(c2ccccc2)C2C(=O)N(c3ccccc3OC)C(=O)C12 (configuration not stated)	-	-	-	-	-
COc1cccc(-c2nn(-c3ccccc3)cc2/C=C\C(=O)c2cccs2)c1	33	-	-	-	-
O=C(CSCc1ccc(F)cc1)N1CCN(c2ccc(Cl)cc2)CC1	-	-	80	.	-
Cc1cccc(NC(=O)Cn2cnc3sc(C)c(S(=O)(=O)N4CCC(C)CC4)c3c2=O)n1	-	-	35	-	-
CN(C)CC/C=C1/c2cc(F)ccc2CSc2ccc(F)cc21	-	-	-	?	-
CSc1ncc(C(=O)N2CCN(c3ccc(Cl)cc3)CC2)c(C)n1	-	-	-	.	-
COc1ccc(Cl)cc1NC(=O)c1c(C(=O)Nc2cccc(C)c2C)sc2nc(C)cc(=O)n12	-	-	-	.	-
